We go through 16 compounds from PubChem BioAssay (NCI).

Test systems include SR leukemia; OVCAR-8 ovarian; OVCAR-5 ovarian; OVCAR-4 ovarian; SK-OV-3 ovarian; IGROV1 ovarian; OVCAR-3 ovarian; HS 578T breast; NCI/ADR-RES ovarian.
Assay in all cases: NCI-60 one-dose screen, 48 h (100 = growth as untreated, 0 = no growth, -100 = all killed)
Details in all cases: 10 µM unless noted

The panel holds about 83,000 compounds, 20% with a hit somewhere; the sample as a whole holds those more often.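 Single-concentration screen, 48 h exposure, 96-well plates. Endpoint: percent growth. Below 10 = active.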 Unmarked numbers belong to inactive results. Calls of active or inactive are those of the source.

Regarding `COc1ncc(-c2ccc3ncnc(Nc4cccc(Cl)c4)c3c2)cc1N(S(C)(=O)=O)S(C)(=O)=O`, the growth in the experiment on SR leukemia is 92.6%; in the experiment with OVCAR-8 ovarian it was 73.8%; in the experiment with OVCAR-5 ovarian, 43.2%; in the experiment on OVCAR-4 ovarian it was 77.3%; in the experiment on SK-OV-3 ovarian it was 52.2%; in the experiment on IGROV1 ovarian, -28.6% (active). For the same compound, the growth in the experiment on OVCAR-3 ovarian was 54.9%; in the experiment with HS 578T breast, 49.7%; in the experiment with NCI/ADR-RES ovarian, 72.7%.

With `CCC(c1ccc(OC)cc1)C(CC)c1ccc(OCC[N+](C)(C)C)cc1` (configuration not stated), the growth was 53.9% in the experiment on SR leukemia; 51.4% in the experiment with OVCAR-8 ovarian; 91% with OVCAR-5 ovarian; 63.4% in the experiment on OVCAR-4 ovarian; 87.7% in the experiment on SK-OV-3 ovarian; 34.6% in the experiment on OVCAR-3 ovarian. The figures for the growth with HS 578T breast and in the experiment with NCI/ADR-RES ovarian were 63.6% and 100%, respectively.

On to `CN(C)c1ccc(/C=C\N=Nc2ccc(Br)cc2)cc1`, for which the growth is 21% in the experiment with SR leukemia; 46.5% in the experiment with OVCAR-8 ovarian; 76.6% in the experiment with OVCAR-5 ovarian; 65% with OVCAR-4 ovarian; 92.8% in the experiment on SK-OV-3 ovarian; 66.7% with IGROV1 ovarian. Also, the growth was 67.9% in the experiment with OVCAR-3 ovarian, 102% in the experiment on HS 578T breast and 52.3% in the experiment on NCI/ADR-RES ovarian.

With `NC(=O)c1c(NC(=O)c2ccc3c(c2)OCO3)sc2c1CCC(=O)C2`, the growth is -19.6% (active) with SR leukemia; -15.9% (active) with OVCAR-8 ovarian; -49.8% (active) with OVCAR-5 ovarian; -70.8% (active) in the experiment on OVCAR-4 ovarian; -11.7% (active) in the experiment on SK-OV-3 ovarian; -17.1% (active) in the experiment with IGROV1 ovarian. In addition, the growth is -47% (active) in the experiment with OVCAR-3 ovarian, 16.7% in the experiment with HS 578T breast and -6.35% (active) with NCI/ADR-RES ovarian.

With `c1cncc(CNc2ccccc2-c2nnc(Nc3ccc4c(c3)OCCO4)o2)c1`, the growth in the experiment on SR leukemia is 14.1%; in the experiment with OVCAR-8 ovarian, 27.1%; with OVCAR-5 ovarian, 43.9%; in the experiment on OVCAR-4 ovarian it was 44%; with IGROV1 ovarian it was 40.9%; with OVCAR-3 ovarian, -50.3% (active). Further, the growth in the experiment on NCI/ADR-RES ovarian is 6.09% (active).

On to `Cc1ccc2nc(-c3c(CCCO)noc3N)[nH]c(=O)c2c1`, for which the growth in the experiment with SR leukemia is 71.8%; with OVCAR-8 ovarian, 106%; in the experiment with OVCAR-5 ovarian, 120%; with OVCAR-4 ovarian, 97.4%; with SK-OV-3 ovarian, 106%; with IGROV1 ovarian it was 4.96% (active). Besides, the growth in the experiment with OVCAR-3 ovarian was 104%; with HS 578T breast, 104%; in the experiment on NCI/ADR-RES ovarian, 123%.

For the compound `C=C1C(=O)O[C@H]2[C@H]1CC/C(Cn1cc(-c3ccsc3)nn1)=C\CC[C@@]1(C)O[C@@H]21`, the growth with SR leukemia is 3.37% (active); in the experiment with OVCAR-8 ovarian it was -4.45% (active); in the experiment on OVCAR-5 ovarian, -18.3% (active); with OVCAR-4 ovarian it was -46.6% (active); in the experiment with SK-OV-3 ovarian, 83.1%; in the experiment with IGROV1 ovarian it was -16% (active). For the same compound, the growth is -94.8% (active) in the experiment with OVCAR-3 ovarian, 28.2% in the experiment with HS 578T breast and 32% in the experiment on NCI/ADR-RES ovarian.

For the compound `O=C1Nc2cc(Cl)ccc2Oc2cc(Oc3ccccc3)ccc21`, the growth is 20.7% in the experiment on SR leukemia; 88% in the experiment on OVCAR-8 ovarian; 83% in the experiment on OVCAR-5 ovarian; 71.5% in the experiment with OVCAR-4 ovarian; 47.4% in the experiment with SK-OV-3 ovarian; 63.3% in the experiment with IGROV1 ovarian. The growth in the experiment on OVCAR-3 ovarian was 27.6%; with HS 578T breast, 43.3%; in the experiment with NCI/ADR-RES ovarian, 18.9%.

As for `O=C1CCCCN1CCCCC#Cc1ccccc1C#Cc1ccc([N+](=O)[O-])cc1`, the growth was 18.1% with SR leukemia; 55.4% in the experiment on OVCAR-8 ovarian; 60% with OVCAR-5 ovarian; 60.2% with OVCAR-4 ovarian; 71.1% in the experiment with SK-OV-3 ovarian; 56.3% in the experiment on OVCAR-3 ovarian. Also, the growth with HS 578T breast was 69.4%; with NCI/ADR-RES ovarian, 43.4%.

For `COc1cccc(NC(=O)Cn2cc3c(=O)oc4ccccc4c3n2)c1`, the growth in the experiment with SR leukemia was 110%; in the experiment with OVCAR-8 ovarian, 112%; in the experiment on OVCAR-5 ovarian, 113%; in the experiment on OVCAR-4 ovarian, 92.8%; with SK-OV-3 ovarian, 113%; in the experiment on IGROV1 ovarian, 97.1%. In addition, the growth in the experiment on OVCAR-3 ovarian was 99.1%; in the experiment on HS 578T breast, 104%; with NCI/ADR-RES ovarian, 100%.

For the compound `C=C1C(=O)O[C@H]2[C@H]1CC/C(COC(=O)NCCc1ccc(Br)cc1)=C\CC[C@@]1(C)O[C@@H]21`, the growth in the experiment on SR leukemia was -4.11% (active); with OVCAR-8 ovarian, 7.1% (active); in the experiment with OVCAR-5 ovarian it was 39.6%; in the experiment on OVCAR-4 ovarian, 30%; in the experiment with SK-OV-3 ovarian, 97.2%; in the experiment with OVCAR-3 ovarian, -71.8% (active). The growth is 22.9% with HS 578T breast and 58.4% in the experiment with NCI/ADR-RES ovarian.

For `O=C(CNc1ccc(Cl)cc1)Nc1ccc(-c2nc3ccccc3s2)cc1`, the growth in the experiment with SR leukemia was 11.5%; in the experiment on OVCAR-8 ovarian, 66.4%; in the experiment with OVCAR-5 ovarian it was 121%; in the experiment on OVCAR-4 ovarian, 23.1%; with SK-OV-3 ovarian it was 89.7%; in the experiment with IGROV1 ovarian, 34.3%. Besides, the growth with OVCAR-3 ovarian was 28.9%; in the experiment on HS 578T breast it was 84.1%; in the experiment with NCI/ADR-RES ovarian it was 64.5%.

Consider `NC(C(=O)O)C(O)c1ccc(OCc2ccccc2)c(OCc2ccccc2)c1` (configuration not stated), for which the growth was 92.3% in the experiment on SR leukemia; 99.6% in the experiment with OVCAR-8 ovarian; 101% with OVCAR-5 ovarian; 107% with OVCAR-4 ovarian; 103% in the experiment on SK-OV-3 ovarian; 106% in the experiment with OVCAR-3 ovarian. Moreover, the figures for the growth in the experiment with HS 578T breast and in the experiment with NCI/ADR-RES ovarian were 93.4% and 93.3%, respectively.

`COc1ccc(/C=C\c2cc(OC)c(OC)c(OC)c2)c(NS(=O)(=O)c2ccc(C(C)(C)C)cc2)c1O`: the growth in the experiment on SR leukemia was 16.4%; in the experiment with OVCAR-8 ovarian, 21.9%; in the experiment with OVCAR-5 ovarian it was 32.4%; in the experiment on OVCAR-4 ovarian, 28.2%; with SK-OV-3 ovarian it was 31%; in the experiment with IGROV1 ovarian, 38.5%. In addition, the growth with OVCAR-3 ovarian was 0.435% (active); in the experiment with HS 578T breast, 35.4%; in the experiment on NCI/ADR-RES ovarian it was 9.51% (active).

Take `COc1cccc(-c2nc3sccn3c2-c2ccnc(NCCNS(=O)(=O)c3ccccc3)n2)c1`: the growth is 70.3% in the experiment on SR leukemia; 49.2% in the experiment with OVCAR-8 ovarian; 124% in the experiment on OVCAR-5 ovarian; 57.4% in the experiment with OVCAR-4 ovarian; 79.9% with SK-OV-3 ovarian; 63.2% with IGROV1 ovarian. The growth in the experiment on OVCAR-3 ovarian is 68.3%; with HS 578T breast, 107%; in the experiment with NCI/ADR-RES ovarian, 47.1%.

In the case of `COc1ccc(/C=C/C(=O)c2ccc(B(O)O)cc2)cc1O`, the growth with SR leukemia was 19.6%; with OVCAR-8 ovarian, 89.9%; in the experiment on OVCAR-5 ovarian it was 88.2%; in the experiment with OVCAR-4 ovarian it was 114%; in the experiment on IGROV1 ovarian, 56.2%; in the experiment with OVCAR-3 ovarian, 58.5%. For the same compound, the growth in the experiment on HS 578T breast was 70.7%; with NCI/ADR-RES ovarian, 92.3%.
